Data: ChEMBL document CHEMBL3988442, “University of Dundee, Small-Polar-MMV Screening Library” (2021)
The campaign covered roughly 53,000 compounds. About 900 (1.7%) showed an effect of 50% or more. The sample holds strong results, similar compounds and a random draw of the others, so the mix is not that of the screen.

Tested on: Mycobacterium tuberculosis
Experiment: Cornell - Phenotypic assay to identify agents that inhibit growth of Mycobacterium tuberculosis
Type: functional
Set-up: scale not given: direction of the effect not stated beside the values
Conditions: 10 mM as filed; unlikely as a test dose

| SMILES | Percent Effect [%] |
| --- | --- |
| O=c1[nH]c2nc(N3CCSCC3)ncc2c(=O)n1-c1cccc(F)c1 | 12.37 |
| COC(=O)c1sccc1S(=O)(=O)NCCc1ccoc1 | 39.87 |
| Cc1nc(C)n(CC(=O)N2CCCC(c3cc4ccccc4cn3)C2)n1 (stereo not given) | -16.13 |
| O=C(c1cc(COc2ccc3c(c2)OCO3)[nH]n1)N1CCCC1 | 105.4 |
| COc1ccc(NC(=O)N2CCC(c3nnc[nH]3)CC2)cc1C | 16.56 |
| Cn1ncc2c(NCC3CCCN3c3cccnn3)ncnc21 (stereo not given) | 19.68 |
| O=C1CCC(=O)N1CCOc1nc(-c2ccccc2Cl)no1 | 8.319 |
| Cc1ccc([C@]2(O)CC[C@H]3CN(Cc4cccc(Cl)c4Cl)C[C@H]32)nc1.O=C(O)CC(O)(CC(=O)O)C(=O)O | 69.29 |
| CC(C)c1nn(C)c(N(C)C)c1CNC1CCN(C2CC2)CC1.Cl | 42.5 |
| CCc1noc(CNc2ccc(C(=O)N3CCCC3)cc2C)n1 | -69.23 |
| Cc1cnc(C(=O)N2CCC3(CCN3Cc3ccc(F)cc3)C2)cn1.O=C(O)C(F)(F)F (stereo not given) | -0.7224 |
| CCn1nnnc1-c1cccc(NCc2nc(C)ccc2O)c1 | 4.577 |
| COc1ccc(CN2CCC3(CC2)CCN(CC2CC2)C3=O)cc1.O=C(O)C(F)(F)F | 6.492 |
| Cc1nn(C)c2nc(N(C)CCN(C)C3CCCC3)sc12 | 37.55 |
| O=C(Cc1ccccc1O)Nc1ccc(N2CCCC2)nc1 | -5.098 |
| COc1ccc(F)c(-c2ncccc2NC(=O)C(C)C)c1 | -36.39 |
| CCC(CC)CN1CCN(CC(=O)Nc2ccc3nsnc3c2)CC1 | 23.66 |
| CN(C)c1nccc(C2CN(c3cnccn3)CCO2)n1 (stereo not given) | -32.07 |
| Cc1noc(C)c1CN1C[C@H](C)[C@]2(CCN(Cc3cccnc3)C2=O)C1.O=C(O)C(F)(F)F.O=C(O)C(F)(F)F | -5.753 |
| O=C(NCC(Cc1cccc(F)c1)N1CCCC1=O)c1ccc(=O)[nH]n1 (stereo not given) | 14.14 |
| O=C(Nc1ccccc1OC1CCOC1)c1[nH]nc2c1CCCC2 (stereo not given) | 80.23 |
| CN(C)C(CNC(=O)c1cccc(C(N)=O)c1)c1ccccc1Cl (stereo not given) | -40.94 |
| CCC1c2ccc(C)n2CCN1C(=O)Cn1cnc2sc(C)cc2c1=O (stereo not given) | 27.93 |
| COc1ccc(Cl)cc1CCNC(=O)NCc1ccncc1 | 59.54 |
| O=C(NC[C@@H]1CCCO1)c1cccnc1N1CCCC1c1ccccc1 (stereo not given in full) | 4.902 |
| Cc1cccc(OC2CCN(c3ccc(C#N)cn3)CC2)n1 | 4.434 |
| CC(=O)Nc1nccn1Cc1ccccc1Cl | 15.67 |

| SMILES | Percent Effect [%] |
| --- | --- |
| Cc1nc(Nc2cnccn2)cc(C2CCN(CCO)C2)n1.O=CO (stereo not given) | -24.26 |
| CCS(=O)(=O)Nc1ccn(Cc2cccc(F)c2)n1 | -38.51 |
| NC(=O)CCNCc1c(Cl)cccc1N1CCCC1 | -9.412 |
| N#Cc1ncn(CCC(=O)Nc2ccccc2F)n1 | 26.46 |
| O=C(CSC1CCCC1)N1CCN(c2ccc(-n3cncn3)nn2)CC1 | -7.169 |
| Cl.NC1CCc2nc(-c3ccncc3)nc(Nc3cccc(F)c3)c2C1 (stereo not given) | 61.47 |
| Cc1nc(-c2cccc(N3CCC(N4CCCC4)CC3)c2)cs1 | 50.87 |
| CNC(=O)C1CN(Cc2ccc(C#N)cc2F)c2ccccc2O1 (stereo not given) | 105.9 |
| COc1cccc(NC(=O)C(C)Cn2cc(Cl)cn2)c1 (stereo not given) | 52.64 |
| COC(=O)Cn1c(=O)nc2n1C(=O)N(c1cccc(C)c1)C2 | 2.841 |
| O=C(NCC1CC1)c1nnc2ccc(Cl)cc2n1 | 99.3 |
| CN1CCCC(c2cccc(CCC(N)=O)n2)C1 (stereo not given) | -6.826 |
| CCc1nccn1C1CCCN(C(=O)c2c(C)nsc2NC)C1 (stereo not given) | -1.736 |
| CCN1CCn2c(C)cnc2C12CCN(C(=O)C(C)C)CC2.O=C(O)C(F)(F)F.O=C(O)C(F)(F)F | 14.47 |
| CCC(CN1CCOCC1)n1cncc1-c1ccc2c(c1)CCN2CC.Cl (stereo not given) | 11.86 |
| NC(=O)c1cn[nH]c1C1CCCN1C(=O)COc1ccccc1 (stereo not given) | 6.51 |
| COc1cc(Oc2cnc3ccccc3n2)ccc1CN1CCCC1 | 89.59 |
| Cc1cc(NC(=O)c2ccccc2Br)n(C)n1 | 11.86 |
| Cn1ncc2c(N3CCN(CCO)CC3)nc(C3CCCC3)nc21 | 32.14 |
| CCc1cc(=O)[nH]c(NC2CCN(S(=O)(=O)c3ccccc3)CC2)n1 | 69.51 |
| Nc1nonc1C(=O)N1Cc2ccccc2OC2(CCOCC2)C1 | -22.02 |
| c1cc(-c2cscn2)cc(N2CCC(NCCc3cccs3)CC2)c1 | 60.71 |
| CC(C)COC(=O)N1CCCN(C(C)c2nc(C(C)C)no2)CC1 (stereo not given) | 10.17 |
| Cc1cnc(NS(=O)(=O)c2cccc(C#N)c2)s1 | -17.84 |
| COc1ccc(CN2CCn3cc(CN4CCN(C)CC4)nc3C2)cc1.O=C(O)C(F)(F)F.O=C(O)C(F)(F)F.O=C(O)C(F)(F)F | 3.435 |
| Cc1nc(C(=O)Nc2cccnc2)c(C(C)C)s1 | 51.63 |
| O=C(c1cnc(O)c(Cl)c1)N1CCCC(c2nccs2)C1 (stereo not given) | -10.54 |

| SMILES | Percent Effect [%] |
| --- | --- |
| Cn1ccc2c(-c3cc(N4CCCCC4)ncn3)ccnc21 | -7.071 |
| CCSc1cc(C(=O)NCCc2nnc(-c3ccco3)[nH]2)ccn1 | -11.72 |
| COc1cn(-c2ccccc2)nc1C(=O)NCCN1CCCC(C)C1 (stereo not given) | -24.88 |
| Cl.O=C(Cn1c(-c2ccco2)cc2cccnc21)N1CCCC1 | 60.37 |
| Cc1nccc(C2(C)CCCNC2)n1.Cl.Cl (stereo not given) | -29.52 |
| Cc1nc(C)n(CCC(=O)NCC2CCCOC2)n1 (stereo not given) | 20.26 |
| O=C(c1cc(F)ccc1O)N1CCN(C2CCOCC2)CC1 | 23.2 |
| Cc1cc(-c2cnc(N3CCCC3)nc2C(C)C)on1 | -0.9341 |
| CN(CCCc1cnn(C)c1)Cc1cc2n(n1)CCCN(C)C2 | 2.304 |
| c1cnc(N2CCOCC3(CCCN(c4nncs4)C3)C2)cn1 (stereo not given) | -8.424 |
| CCn1ccnc1CN1CCCN(C(=O)COC2CCCC2)CC1 | -24.49 |
| CCOC(=O)Cn1nnnc1-c1ccccc1 | 99.52 |
| N#Cc1cccc(S(=O)(=O)Nc2c(F)cccc2N2CCCC2)c1 | 53.51 |
| Cc1ccc(CCCC(=O)N(C)CCN2CCOCC2)cc1 | -37.37 |
| Cc1cccnc1CN(C)C(C(=O)O)c1ccc(C(C)(C)C#N)cc1 (stereo not given) | 37.7 |
| CN(C)CC(=O)N1CC2(CCN(C(=O)Nc3ccccc3)C2)C1.O=C(O)C(F)(F)F | -36.23 |
| CN(Cc1cnccn1)S(=O)(=O)c1ccc(C(F)(F)F)nc1 | -14.08 |
| O=C(O)C(F)(F)F.c1cnc(N2CCO[C@H]3[C@H](OCC4CCOCC4)CC[C@@H]32)nc1 | -2.783 |
| COc1cccc(CN2CCC(c3nn(CCN)c4nccnc34)C2)c1 (stereo not given) | -33.21 |
| Cc1cc(-c2ccccc2Cl)nc(N)n1 | 22.73 |
| COc1ccc(C)cc1NC(=O)c1coc(C)n1 | 8.355 |
| O=C(NC1CCN(CC2CC2)C1)N1CCC(OC2CCCCC2)CC1 (stereo not given) | 28.71 |
| Cc1ccccc1CSc1ncc(Br)c(C(=O)O)n1 | 12.49 |
| C[C@@H]1CN(C(=O)C2CCS(=O)(=O)CC2)CC[C@@]1(O)C1CCOCC1 | 26.03 |
| CCc1c(C)sc(NC(=O)CN2CCN(CC)CC2)c1C(=O)OC | 85.25 |
| OCCc1cc(C2CCCN2c2ncccn2)n[nH]1 (stereo not given) | 5.746 |
| CN(CCS(=O)(=O)c1cc(Cl)ccc1Cl)CC(=O)Nc1ccc(F)cc1 | 110.1 |

| SMILES | Percent Effect [%] |
| --- | --- |
| Cn1cccc1C(O)CNC(=O)c1ccc(C(F)(F)F)cc1 (stereo not given) | 56.65 |
| CC(C)OCCC(=O)NCCc1csc(N2CCCC2)n1 | -16.85 |
| COCCNC(=O)c1ccccc1-n1cc(CN)cn1 | -18.17 |
| CCOC1COC2(CCN(c3ccccn3)CC2)C1.O=C(O)C(F)(F)F (stereo not given) | 3.904 |
| COCCN(Cc1ccccc1)Cc1nc(-c2ccsc2)no1 | 50.54 |
| CCCS(=O)(=O)N1CCN(Cc2ccco2)CC1.O=C(O)C(=O)O | -8.655 |
| Cc1nc(C)n(CC2CCCN2CCCc2nc3ccccc3o2)n1 (stereo not given) | 0.1227 |
| O=C(O)c1cc(NS(=O)(=O)c2ccccc2F)ccc1N1CCSCC1 | -53.64 |
| Oc1cc(C2CCCCN2Cc2cccs2)nc(-c2ccccn2)n1 (stereo not given) | 21.14 |
| CC(NC(=O)NCCNc1ccccn1)c1cccs1 (stereo not given) | -14.12 |
| Cc1nc2ccccn2c1CC(=O)N[C@@H]1CC[C@@H](N2CCCC2)[C@@H]1O | 13.48 |
| CN1CCCN(c2nc(C3CCCC3)nc3c2cnn3C)CC1 | 65.73 |
| N#CCCn1nc(C(F)(F)F)c2c1CCCC2 | -22.61 |
| CCOc1c(Br)cc(C2C3=C(COC3=O)Nc3[nH]nc(C)c32)cc1OC (stereo not given) | 33.99 |
| Cc1nc(C)c(C(=O)N2CCCC2c2nnc3n2CCCCC3)s1 (stereo not given) | 13.16 |
| CC(C)n1ccc(-c2cc(C(=O)NC3CC3)c3ccccn23)n1 | -20.13 |
| CCS(=O)(=O)N1CCc2c(cccc2NC(=O)NCCOC)C1 | 16.78 |
| O=C(O)C(F)(F)F.O=C(c1cocn1)N1C[C@H]2CCC[C@@]2(COc2ccccn2)C1 | 78.33 |
| CCN(CC)S(=O)(=O)CC(=O)N1CCc2ccc(Cl)cc21 | 4.859 |
| O=C(CCn1ccc(=O)[nH]c1=O)N1CCC(Oc2ncccc2Cl)CC1 | 20.85 |
| O=C(NC1CC1)[C@H]1CN(Cc2ccccc2)C[C@@H]1C(=O)c1ccccc1 | 30.86 |
| CN([C@@H]1CC[C@@H](N2CCCC2)[C@@H]1O)S(=O)(=O)c1ccccc1 | 24.86 |
| CC(C)c1nc(S(=O)(=O)Nc2ccnn2C2CCCC2)c[nH]1 | 106.1 |
| Cc1cc(S(=O)(=O)N2CCCc3cc(Br)ccc32)sc1C(=O)O | 32.41 |
